# Test results from the supplement of paper PMC12494721.
# Where a name gives a salt, the structure may show the parent alone.
# Tested on: Ruminococcus gnavus DSM 108212
# Assay: fold change of Tryptamine concentration vs plate DMSO controls (fold change (ratio)); higher = more amine produced, active = hit call of the paper (significant change in both replicates, either direction)
# Conditions: incubation time: 27 h, anaerobic, 37 °C;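 for the amine columns active = adjusted P below 0.05 in both replicates with a change the same way and a mean fold change under 0.8 or over 1.25; inactive = the rest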
# In short: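 Anaerobic mGAM cultures of four gut bacterial strains were grown at 37 °C for 27 h in 80 µL wells, starting at OD 0.1 before 1:1 dilution. Compounds were at 20 µM final (sweeteners 50 µM). Whole cultures were extracted with cold acetonitrile/methanol containing 0.1% formic acid and centrifuged. Amines were quantified by LC–triple-quadrupole MS (dynamic MRM) against external calibration curves and drift-corrected within batch. Each value is the fold change versus plate DMSO controls, averaged over 2 biological replicates.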
row,SMILES,fold change of Tryptamine concentration
1,COc1ccc(CC(C)NCC(O)c2ccc(O)c(NC=O)c2)cc1 (stereo unspecified) [Formoterol fumarate] (20 µM),1.1 (inactive)
2,CCN(CC)CCc1nc(-c2ccccc2)no1 [Oxolamine citrate salt] (20 µM),1.03 (inactive)
3,O=C(O)c1cc(-c2ccc(F)cc2F)ccc1O [Diflunisal] (20 µM),1.02 (inactive)
4,NC(=O)NC1NC(=O)NC1=O (stereo unspecified) [Allantoin] (20 µM),1.17 (inactive)
5,CN1CCCN=C1/C=C/c1cccs1 [Pyrantel tartrate] (20 µM),1.08 (inactive)
6,CCN1CCN(c2cc3c(cc2F)c(=O)c(C(=O)O)cn3C2CC2)CC1 [Enrofloxacin] (20 µM),0.982 (inactive)
7,CCCNC(C)C(=O)Nc1c(C)csc1C(=O)OC (stereo unspecified) [Articaine hydrochloride] (20 µM),1.06 (inactive)
8,CCN(CC)CC(=O)Nc1c(C)cccc1C [Lidocaine hydrochloride] (20 µM),1.01 (inactive)
9,CCn1cc(C(=O)O)c(=O)c2cc(F)c(N3CCNC(C)C3)c(F)c21 (stereo unspecified) [Lomefloxacin hydrochloride] (20 µM),1.03 (inactive)
10,C[C@]12CCC(=O)C=C1CC[C@@H]1[C@@H]2C(=O)C[C@@]2(C)[C@H]1CC[C@]2(O)C(=O)CO [Cortisone] (20 µM),1.01 (inactive)
11,CCN(CC)CCNC(=O)c1cc(Cl)c(N)cc1OC [Metoclopramide monohydrochloride] (20 µM),1.02 (inactive)
12,C[C@@H](CN1CC(=O)NC(=O)C1)N1CC(=O)NC(=O)C1 [Dexrazoxane hydrochloride] (20 µM),1.03 (inactive)
13,CCOc1ccc(NC(C)=O)cc1 [Phenacetin] (20 µM),0.999 (inactive)
14,CC(C)C(=O)Nc1ccc([N+](=O)[O-])c(C(F)(F)F)c1 [Flutamide] (20 µM),1 (inactive)
15,Cc1ccc2c([nH]c(=O)c3c(=O)cc(C(=O)OCCC(C)C)oc32)c1C [Repirinast] (20 µM),0.977 (inactive)
16,CCCCc1oc2ccccc2c1C(=O)c1cc(I)c(OCCN(CC)CC)c(I)c1 [Amiodarone hydrochloride] (20 µM),0.75 (active)

row,SMILES,fold change of Tryptamine concentration
1,NCc1ccc(S(N)(=O)=O)cc1 [Mafenide hydrochloride] (20 µM),0.773 (inactive)
2,CC[C@@H](CO)NCCN[C@@H](CC)CO [Ethambutol dihydrochloride] (20 µM),1.04 (inactive)
3,Nc1c2ccccc2nc2ccccc12 [Aminacrine] (20 µM),0.911 (inactive)
4,CC(C(=O)O)c1cccc(C(=O)c2ccccc2)c1 (stereo unspecified) [Ketoprofen] (20 µM),1.06 (inactive)
5,CCOC(=O)[C@H](CCc1ccccc1)N[C@H]1CS[C@H](c2cccs2)CN(CC(=O)O)C1=O [Temocapril hydrochloride] (20 µM),0.991 (inactive)
6,CC(COc1ccccc1)N(CCCl)Cc1ccccc1 (stereo unspecified) [Phenoxybenzamine hydrochloride] (20 µM),1.01 (inactive)
7,CC1(C)OC(=O)NC1=O [Dimethadione] (20 µM),0.747 (inactive)
8,c1cnc(N2CCN(Cc3ccc4c(c3)OCO4)CC2)nc1 [Piribedil] (20 µM),1.02 (inactive)
9,O=c1[nH]c(=O)n(C2CCCO2)cc1F (stereo unspecified) [Tegafur] (20 µM),1.06 (inactive)
10,Nc1ccc(S(=O)(=O)Nc2ncccn2)cc1 [Sulfadiazine] (20 µM),0.997 (inactive)
11,Cc1onc(-c2c(Cl)cccc2Cl)c1C(=O)N[C@@H]1C(=O)N2[C@@H]1SC(C)(C)[C@@H]2C(=O)O [Dicloxacillin sodium salt hydrate] (20 µM),0.05 (active)
12,CN(C)CCC=C1c2ccccc2C=Cc2ccccc21 [Cyclobenzaprine hydrochloride] (20 µM),0.915 (inactive)
13,C#C[C@]1(O)CC[C@H]2[C@@H]3CCc4cc(O)ccc4[C@H]3CC[C@@]21C [Ethinylestradiol] (20 µM),0.972 (inactive)
14,CN1CC(O)c2cc(N=NC(N)=O)c(O)cc21 (stereo unspecified) [Carbazochrome] (20 µM),1.15 (inactive)
15,C[C@@H](O[C@H]1OCCN(Cc2n[nH]c(=O)[nH]2)[C@H]1c1ccc(F)cc1)c1cc(C(F)(F)F)cc(C(F)(F)F)c1 [Aprepitant] (20 µM),0.742 (inactive)
